# HEK293 tox = cytotoxicity in counter-screen for GLP-1R inverse agonists; HEK293 cAMP-luciferase reporter cells, luminescence, 24 h; Potency, µM (doses to about 38.3 µM), for inactives: at the top dose activity change, negative = inhibition, most hits filed as inhibitors; hit rate 0.13% among 410,000;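 further: loss of luciferase light is scored as toxicity; potency means the concentration at half of the fitted maximal effect; on the % scale 0 is the no-effect control and ±100 the full control effect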
#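 Cells in DMEM/10% Nu serum/1% pen-strep, 1536-well format. Pre-incubated 12 h, dosed with 23 nL compound, incubated a further 24 h. Luciferase detection, 12 min at room temp, luminescence.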
# GLP1R ag = GLP-1 receptor (human) agonism; Potency, µM (doses to about 45.6 µM), for inactives: at the highest dose activation, most hits filed as activators; P43220; HEK293 GLP-1R CRE-luciferase, luminescence, 4-6 h; cells express a hypersensitive GLP-1R form; hit rate 0.007% among 380,000; further: potency means the concentration at half of the fitted maximal effect; % of control where 0% means no effect
# mIDH1 inhibitor = blocks human mutant IDH1 R132H enzyme | Potency, µM (titrated, usually from 76.6 µM), for inactives: at the highest dose activity change, negative = inhibition, actives largely listed as inhibitors | AID 602179 | O75874 | hit rate 0.093% among 390,000 | IDH1-R132H enzyme, NADPH consumption, diaphorase/resazurin fluorescence; further: potency means the concentration at half of the fitted maximal effect; on the % scale 0 is the no-effect control and ±100 the full control effect; nearly all actives have a fitted effect of over 65% in size
# Target sequence (O75874 whole entry R132H, stated change not applied): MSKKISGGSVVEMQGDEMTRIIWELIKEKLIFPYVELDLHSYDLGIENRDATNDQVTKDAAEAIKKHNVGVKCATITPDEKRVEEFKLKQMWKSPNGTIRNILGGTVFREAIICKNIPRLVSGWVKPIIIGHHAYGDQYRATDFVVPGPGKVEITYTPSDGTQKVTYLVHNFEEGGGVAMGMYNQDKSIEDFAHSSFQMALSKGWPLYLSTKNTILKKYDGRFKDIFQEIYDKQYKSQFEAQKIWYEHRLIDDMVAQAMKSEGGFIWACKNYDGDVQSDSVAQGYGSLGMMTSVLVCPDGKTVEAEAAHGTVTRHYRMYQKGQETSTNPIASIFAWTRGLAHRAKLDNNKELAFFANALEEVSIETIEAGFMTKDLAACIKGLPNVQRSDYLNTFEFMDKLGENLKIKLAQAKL
#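 IDH1-R132H (0.5 ug/mL dispensed) in pH 7.5 Tris buffer was preincubated 30 min with compound, then given a substrate mix of 0.016 mM NADPH and 2 mM alpha-KG for 80 min at room temperature; remaining NADPH was read by diaphorase/resazurin fluorescence.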
# LDHA inh = blocks human lactate dehydrogenase A; activity change, % (values are at about 110 or 230 µM); purified LDHA, NADH/diaphorase-resazurin fluorescence; hits give low values; hit rate 0.15% among 480,000; P00338; in the data active means activity change below about -30%; inconclusive means mostly about -25% to -30%;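 further: plate controls were DMSO wells for no effect and wells without enzyme for full effect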
#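 Human LDH5 at 2 nM final in Tris HCl pH 7.4 with 0.06 mM NADH and 0.2 mM pyruvate, reacted 5 minutes at room temperature. Remaining NADH coupled via diaphorase/resazurin; resorufin fluorescence read at 0 and 20 minutes, normalized to enzyme-free and DMSO wells.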
# GLP1R inv ag = inverse agonists of human GLP-1 receptor. P43220. HEK293 GLP-1R CRE-luciferase, luminescence, 24 h; GLP-1R form is constitutively active. Potency, µM (highest dose often 38.3 µM), without a hit: at the highest dose activity change, negative = inhibition, actives largely listed as inhibitors. hit rate 1.6% among 410,000. AID 624417; further: potency means the concentration at half of the fitted maximal effect; on the % scale 0 is the no-effect control and ±100 the full control effect; nearly all actives have a fitted effect of over 55% in size
#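 Inverse agonists were sought by their lowering of basal cAMP reporter luciferase output in HEK293 cells stably carrying constitutively active human GLP-1R, after 24 h compound treatment.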
# PTHR1 agonist = activates the human parathyroid hormone receptor PTHR1. Q03431. Potency, µM (highest dose often 115 µM), for inactives: top-dose activation, actives largely listed as activators. hit rate 0.075% among 410,000. HEK293 GP2 PTHR1 cells, GloSensor cAMP luminescence, 1 h; further: potency means the concentration at half of the fitted maximal effect; nearly all actives have a fitted effect of over 55% in size
#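 HEK-293-derived GP2 cells expressing PTHR1 and a GloSensor cAMP reporter, 3,000/well, plated overnight, given luciferin plus IBMX (each 0.5 mM as added) for 1 h at 37 °C, then compound for 1 h at 37 °C. Luminescence was read after 15 min at room temperature.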
# * marks the source's active call; other numbers are inactive results; i = inactive; ? = inconclusive; . = no result given; ! = not confirmed by another sample; [ ] = another dose, or the depositor's remark. Hits are enriched below; roughly 1.7% of the tested compounds scored in any of these assays. Unless noted, the call rests on the fitted dose curve; in most records, active means well fitted curve in the direction sought with a large enough effect; inconclusive means small, poorly fitted or top-dose-only effect, or another doubt; inactive means no such curve, though single readings can be large; an effect the other way counts as inactive or inconclusive.
SMILES,HEK293 tox,GLP1R ag,mIDH1 inhibitor,LDHA inh,GLP1R inv ag,PTHR1 agonist
COCCNC(=S)N/N=C/c1ccc(C(C)(C)C)cc1,.,.,.,0.5,.,.
CCOC(=O)C1=C(C)NC(=O)CC1C(=O)Nc1cc(Cl)cc(Cl)c1 (stereo unspecified),.,.,.,-60.9*,.,.
C=CCNC(=S)Nc1sc2c(c1C(=O)OCC)CCN(C(=O)OCC)C2,-7.9%,5.8%,1.6%,0.0,5.3%,-8.0%[57.5 µM]
Cc1cc(C)n(-c2nc3ccccc3c(=O)n2OCC#N)n1,?,19.9%,-8.7%,-0.6,3.16µM*,-9.9%
O=C(Nc1cccc(N2CCCC2=O)c1)c1ccc(-n2cnc3ccccc32)cc1,.,.,.,-0.7,.,.
COCCNC(=S)N/N=C(\C)c1ccc(Cl)s1,2.82µM*,10.7%,0.0%,-3.1,2.24µM*,i
COc1ccc(C(C)C)cc1S(=O)(=O)NCCc1c(C)[nH]c2ccc(C)cc12,2.1%,.,0.0%,2.5,11.2µM*,i
Cc1ccc(C(=O)NC(NC(=S)Nc2ccc(S(N)(=O)=O)cc2)C(Cl)(Cl)Cl)cc1 (stereo unspecified),-25.3%,-6.2%,-1.2%,-34.5*,5.62µM*,-36.6%
O=C(NC(=S)N1CCCCCC1)c1ccccc1Cl,5.01µM*,-0.1%,14.8%,-3.7,?,?
O=C(Nc1ccc(Cl)c(S(=O)(=O)N2CCOCC2)c1)C1CCC1,15.2%,-1.6%,12.9%,-4.8,-15.9%,-28.3%
CCOC(=O)c1c(-c2ccc(-c3ccccc3)cc2)csc1NC(=O)CNCCN(C)C,-5.7%,-0.1%,6.6%,1.2,10µM*,i
CCc1c(C)nc2ncnn2c1Sc1ccccc1NC(=O)c1ccc2c(c1)OCO2,.,.,.,-4.8,.,.
COc1cc(OC)cc(-c2nnc(SCc3nc4ccccc4o3)o2)c1,.,.,.,0.1,.,.
COCCNc1oc(-c2cccc(Cl)c2)nc1C#N,.,.,.,-1.0,.,.
O=C(c1ccccc1)c1c[nH]c(C(=O)NNc2ccccc2)c1,12.2%,5.5%,7.7%,-3.7,2.51µM*,-30.9%
C[C@@H]1CC=C[C@H]2[C@H]1C(=O)N(Cc1ccccc1)[C@H]2c1cccc([N+](=O)[O-])c1,1.9%,1.5%,7.3%,0.3,7.08µM*,-49.3%
Cc1cccc(-c2nc(C#N)c(N3CCOCC3)o2)c1,.,.,.,-31.3*,.,.
CNC(=O)NC(=O)CSC1=Nc2ccccc2CS1,.,.,.,-3.8,.,.
Cc1cc(C)nc(-n2nc(C)cc2NC(=O)CN2CCC(C)CC2)n1,5.01µM*,16.6%,7.5%,1.1,?,-18.5%
CC(NC(=O)c1[nH]c2ccccc2c1Cl)c1ccc(F)cc1 (stereo unspecified),.,.,.,8.4,.,.
S=C(NCc1ccccc1)Nc1ccc(Cl)c(Cl)c1,.,.,.,1.2,.,.
O=C(NC1CCCC1)c1cc(-c2cccs2)on1,-4.5%,13.5%,1.8%,-38.7*!,6.7%,-19.7%[57.5 µM]
CCS(=O)(=O)c1ccc(N=Nc2ccc(O)c3ncccc23)c(OC)c1,?,2.0%,6.2%,15.3,-0.5%,-15.3%
O=C(NC1CCCC1)c1cc2c(F)cccc2s1,.,.,.,-30.3*,.,.
CCOc1ccc(CCNC(=O)c2nn(C)c3c2CSc2ccccc2-3)cc1,2.8%,.,-11.9%,-6.2,10µM*,-31.7%
